Reference: the supplement of paper PMC8728848
The sample as a whole holds a higher share of the strongest signals than the screen did.

Columns and labels:
Experiment in all cases: glycan array binding signal (z-score within array); higher = stronger binding
Details in all cases: glycan notation: IUPAC condensed, linker removed
[1] = target: Fuc(a1-2)Gal(b1-3)GlcNAc(b1-2)Man(a1-3)[Fuc(a1-2)Gal(b1-3)GlcNAc(b1-2)Man(a1-6)]Man(b1-4)GlcNAc(b1-4)[Fuc(a1-6)]GlcNAc
Summary of the method: (§1)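 Columns mapping to the same glycan were averaged after glycan names were converted to IUPAC-condensed notation. The data come from 3228 arrays in the Consortium for Functional Glycomics database, limited to those with an available protein sequence. Binding is reported as a within-array Z-score averaged across arrays of one protein sequence and across linkers.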

[2] = target: Fuc(a1-2)Gal(b1-3)GlcNAc(b1-3)GalNAc
Summary of the method: as §1

[3] = target: Fuc(a1-2)Gal(b1-3)[Fuc(a1-4)]GlcNAc(b1-2)Man(a1-3)[Fuc(a1-2)Gal(b1-3)[Fuc(a1-4)]GlcNAc(b1-2)Man(a1-6)]Man(b1-4)GlcNAc(b1-4)GlcNAc
Summary of the method: as §1

[4] = target: Fuc(a1-2)Gal(b1-4)GlcNAc(b1-2)Man
Summary of the method: as §1

[5] = target: Fuc(a1-2)Gal(b1-4)GlcNAc(b1-2)Man(a1-3)[Fuc(a1-2)Gal(b1-4)GlcNAc(b1-2)Man(a1-6)]Man(b1-4)GlcNAc(b1-4)GlcNAc
Summary of the method: as §1

[6] = target: Fuc(a1-2)Gal(b1-4)GlcNAc(b1-3)[Fuc(a1-2)Gal(b1-4)GlcNAc(b1-6)]GalNAc
Summary of the method: as §1

[7] = target: Fuc(a1-2)Gal(b1-4)[Fuc(a1-3)]GlcNAc(b1-3)Gal(b1-4)[Fuc(a1-3)]GlcNAc
Summary of the method: as §1

[8] = target: Fuc(a1-2)Gal6S(b1-4)Glc
Summary of the method: as §1

[9] = target: Fuc(a1-2)[Gal(a1-3)]Gal(b1-3)GlcNAc(b1-2)Man(a1-3)[Fuc(a1-2)[Gal(a1-3)]Gal(b1-3)GlcNAc(b1-2)Man(a1-6)]Man(b1-4)GlcNAc(b1-4)GlcNAc
Summary of the method: as §1

[10] = target: Fuc(a1-2)[Gal(a1-3)]Gal(b1-3)GlcNAc(b1-2)Man(a1-3)[Fuc(a1-2)[Gal(a1-3)]Gal(b1-3)GlcNAc(b1-2)Man(a1-6)]Man(b1-4)GlcNAc(b1-4)[Fuc(a1-6)]GlcNAc
Summary of the method: as §1

[11] = target: Fuc(a1-2)[Gal(a1-3)]Gal(b1-4)GlcNAc(b1-2)Man(a1-3)[Fuc(a1-2)[Gal(a1-3)]Gal(b1-4)GlcNAc(b1-2)Man(a1-6)]Man(b1-4)GlcNAc(b1-4)GlcNAc
Summary of the method: as §1

[12] = target: Fuc(a1-2)[GalNAc(a1-3)]Gal
Summary of the method: as §1

[13] = target: Fuc(a1-2)[GalNAc(a1-3)]Gal(b1-3)GlcNAc(b1-2)Man(a1-3)[Fuc(a1-2)[GalNAc(a1-3)]Gal(b1-3)GlcNAc(b1-2)Man(a1-6)]Man(b1-4)GlcNAc(b1-4)GlcNAc
Summary of the method: as §1

[14] = target: Fuc(a1-3)[Gal(b1-4)]GlcNAc(b1-6)[Neu5Ac(a2-3)Gal(b1-3)]GalNAc
Summary of the method: as §1

[15] = target: Fuc(a1-3)[GalNAc3S(b1-4)]GlcNAc
Summary of the method: as §1

[16] = target: Gal(a1-3)Gal(b1-3)GlcNAc(b1-2)Man(a1-3)[Gal(a1-3)Gal(b1-3)GlcNAc(b1-2)Man(a1-6)]Man(b1-4)GlcNAc(b1-4)GlcNAc
Summary of the method: as §1

[17] = target: Gal(a1-3)Gal(b1-3)GlcNAc(b1-3)GalNAc
Summary of the method: as §1

[18] = target: Gal(a1-3)Gal(b1-4)[Fuc(a1-3)]GlcNAc(b1-2)Man(a1-3)[Gal(a1-3)Gal(b1-4)[Fuc(a1-3)]GlcNAc(b1-2)Man(a1-6)]Man(b1-4)GlcNAc(b1-4)GlcNAc
Summary of the method: as §1

[19] = target: Gal(b1-3)GlcNAc(b1-3)Gal(b1-4)GlcNAc(b1-6)[Gal(b1-3)GlcNAc(b1-3)]Gal(b1-4)Glc
Summary of the method: as §1

[20] = target: Gal(b1-3)[Neu5Ac(a2-6)]GlcNAc(b1-6)Gal(b1-4)Glc
Summary of the method: as §1

[21] = target: Gal3S(b1-3)GlcNAc
Summary of the method: as §1

[22] = target: Gal3S(b1-4)Glc
Summary of the method: as §1

[23] = target: Gal4S(b1-4)GlcNAc
Summary of the method: as §1

[24] = target: Gal6S(b1-4)Glc6S
Summary of the method: as §1

[25] = target: GalNAc(a1-3)Fuc(a1-2)Gal(b1-4)GlcNAc(b1-3)[GalNAc(a1-3)Fuc(a1-2)Gal(b1-4)GlcNAc(b1-6)]GalNAc
Summary of the method: as §1

[26] = target: GalNAc(b1-3)Gal
Summary of the method: as §1

[27] = target: Glc(a1-6)Glc(a1-6)Glc(a1-6)Glc
Summary of the method: as §1

[28] = target: GlcA(b1-3)Gal
Summary of the method: as §1

[29] = target: GlcNAc(a1-4)Gal(b1-4)GlcNAc(b1-3)Gal(b1-4)[Fuc(a1-3)]GlcNAc(b1-3)Gal(b1-4)[Fuc(a1-3)]GlcNAc
Summary of the method: as §1

[30] = target: GlcNAc(b1-3)Gal(b1-3)GalNAc
Summary of the method: as §1

[31] = target: GlcNAc(b1-4)Gal(b1-4)GlcNAc
Summary of the method: as §1

[32] = target: Neu5Ac(a2-3)Gal(b1-3)GlcNAc(b1-2)Man(a1-3)[GlcNAc(b1-4)][Neu5Ac(a2-3)Gal(b1-3)GlcNAc(b1-2)Man(a1-6)]Man(b1-4)GlcNAc(b1-4)GlcNAc
Summary of the method: as §1

[33] = target: Neu5Ac(a2-3)Gal(b1-3)GlcNAc(b1-3)GalNAc
Summary of the method: as §1

[34] = target: Neu5Ac(a2-3)Gal(b1-3)GlcNAc(b1-6)GalNAc
Summary of the method: as §1

[35] = target: Neu5Ac(a2-3)Gal(b1-3)[Neu5Ac(a2-6)]GalNAc
Summary of the method: as §1

[36] = target: Neu5Ac(a2-3)Gal(b1-4)GlcNAc
Summary of the method: as §1

[37] = target: Neu5Ac(a2-3)Gal(b1-4)GlcNAc(b1-3)Gal(b1-3)GlcNAc
Summary of the method: as §1

[38] = target: Neu5Ac(a2-3)Gal(b1-4)GlcNAc(b1-3)Gal(b1-4)[Fuc(a1-3)]GlcNAc
Summary of the method: as §1

[39] = target: Neu5Ac(a2-3)Gal(b1-4)[Fuc(a1-3)]GlcNAc(b1-3)GalNAc
Summary of the method: as §1

[40] = target: Neu5Ac(a2-6)Gal(b1-4)GlcNAc(b1-2)Man(a1-3)Man(b1-4)GlcNAc(b1-4)GlcNAc
Summary of the method: as §1

[41] = target: Neu5Ac(a2-6)Gal(b1-4)GlcNAc(b1-2)Man(a1-3)[Man(a1-6)]Man(b1-4)GlcNAc(b1-4)GlcNAc
Summary of the method: as §1

[42] = target: Neu5Ac(a2-6)Gal(b1-4)GlcNAc(b1-2)Man(a1-6)Man(b1-4)GlcNAc(b1-4)GlcNAc
Summary of the method: as §1

[43] = target: Neu5Ac(a2-6)Gal(b1-4)GlcNAc(b1-3)Gal(b1-4)GlcNAc(b1-3)Gal(b1-4)GlcNAc
Summary of the method: as §1

[44] = target: Neu5Ac(a2-8)Neu5Ac(a2-3)[GalNAc(b1-4)]Gal(b1-4)Glc
Summary of the method: as §1

[45] = target: Neu5Ac(a2-8)Neu5Ac(a2-8)Neu5Ac(a2-3)Gal(b1-4)Glc
Summary of the method: as §1

B1: Intelectin-1a (Mus musculus) (protein)
chain: AEWSHPQFEKAEENLDTNRWGNSFFSSLPRSCKEIKQEHTKAQDGLYFLRTKNGVIYQTFCDMTTAGGGWTLVASVHENNMRGKCTVGDRWSSQQGNRADYPEGDGNWANYNTFGSAEAATSDDYKNPGYFDIQAENLGIWHVPNKSPLHNWRKSSLLRYRTFTGFLQHLGHNLFGLYKKYPVKYGEGKCWTDNGPALPVVYDFGDARKTASYYSPSGQREFTAGYVQFRVFNNERAASALCAGVRVTGCNTEHHCIGGGGFFPEGNPVQCGDFASFDWDGYGTHNGYSSSRKITEAAVLLFYR
[1]
  glycan array binding signal (z-score): -0.492
[2]
  glycan array binding signal (z-score): 2.92
[3]
  glycan array binding signal (z-score): 2.9
[4]
  glycan array binding signal (z-score): 1.06
[5]
  glycan array binding signal (z-score): -0.329
[6]
  glycan array binding signal (z-score): -0.517
[7]
  glycan array binding signal (z-score): -1.05
[8]
  glycan array binding signal (z-score): 1.88
[9]
  glycan array binding signal (z-score): 0.954
[10]
  glycan array binding signal (z-score): 3.73
[11]
  glycan array binding signal (z-score): -0.423
[12]
  glycan array binding signal (z-score): 0.968
[13]
  glycan array binding signal (z-score): 0.792
[14]
  glycan array binding signal (z-score): -0.328
[15]
  glycan array binding signal (z-score): 0.115
[16]
  glycan array binding signal (z-score): 2.64
[17]
  glycan array binding signal (z-score): -0.09
[18]
  glycan array binding signal (z-score): 2.76
[19]
  glycan array binding signal (z-score): 2.74
[20]
  glycan array binding signal (z-score): 0.312
[21]
  glycan array binding signal (z-score): -0.392
[22]
  glycan array binding signal (z-score): -0.304
[23]
  glycan array binding signal (z-score): -0.354
[24]
  glycan array binding signal (z-score): -0.38
[25]
  glycan array binding signal (z-score): 1.24
[26]
  glycan array binding signal (z-score): -0.938
[27]
  glycan array binding signal (z-score): -0.709
[28]
  glycan array binding signal (z-score): 0.662
[29]
  glycan array binding signal (z-score): 5.84
[30]
  glycan array binding signal (z-score): -0.724
[31]
  glycan array binding signal (z-score): -0.454
[32]
  glycan array binding signal (z-score): -0.723
[33]
  glycan array binding signal (z-score): -0.237
[34]
  glycan array binding signal (z-score): 0.808
[35]
  glycan array binding signal (z-score): -0.222
[36]
  glycan array binding signal (z-score): -1.12
[37]
  glycan array binding signal (z-score): -0.402
[38]
  glycan array binding signal (z-score): -0.8
[39]
  glycan array binding signal (z-score): 6.37
[40]
  glycan array binding signal (z-score): 0.578
[41]
  glycan array binding signal (z-score): 3.98
[42]
  glycan array binding signal (z-score): -0.293
[43]
  glycan array binding signal (z-score): 0.765
[44]
  glycan array binding signal (z-score): -0.791
[45]
  glycan array binding signal (z-score): -0.483
